Out of some 69,000 compounds screened, about 8,600 (12%) showed an effect of 50% or more. The sample holds strong results, similar compounds and a random draw of the others, so the mix is not that of the screen.

The experiment concerns Plasmodium berghei. Kind of experiment: Screen against P. berghei liver stage (PbLuc), transformed with Luciferase, at 10uM. In kind it is functional, HepG2. To be noted: tested at 10 uM.
On to `CN(C)C(=O)CO[C@@H]1CN(Cc2ccccc2F)[C@@H]2CCCO[C@@H]21`, for which the INHIBITION is reported as -1.83%.
On to `c1cnc2c(c1)cc([C@H]1CCCO1)n2CCN1CCCCC1`, for which the INHIBITION turned out to be 35.3%.
With `Cc1ccc(C(=O)N2CCC3(CCCCC3)C2)c(=O)[nH]1`, the INHIBITION was determined as 21.7%.
The result for `CC(C)c1cc(C(=O)N2CCOC3(CCNCC3)C2)no1` reads 28.2%.
Consider `Cc1ccc(C(=O)N2CCC3(CCCC3)CC2)c(=O)[nH]1`, for which the INHIBITION is 37.1%.
The result for `Cc1ccc(C(=O)N2CCOC3(CCCC3)C2)c(=O)[nH]1` reads 51.7%.
The result for `CC(C)c1cc(C(=O)N2CCCC3(CCNC3)C2)no1` (centres undefined) reads 40.2%; that for `CC(C)c1cc(C(=O)N2CCOC3(CCCC3)C2)no1`, 50.4%; that for `CN(Cc1ccco1)[C@@H]1CN(C(=O)c2cnccn2)C[C@@H]2CCCO[C@@H]21`, -2.17%.
In the case of `CC(C)NC(=O)[C@H]1C[C@H]2CN(C(=O)NCc3ccccc3)C[C@@H]1O2`, the INHIBITION is -43.8%.
Consider `CCn1nc(C)c(C(=O)Nc2ccc3c(c2)C(C)(C)C(=O)N3C)c1C`, for which the INHIBITION was 23.4%.
`Cc1nc(C)n(C2CCCN(C(=O)c3ccc(CN(C)C)cc3)C2)n1` (centres undefined): the INHIBITION is on record as 5.45%.
The result for `CCN(Cc1cccc(Cl)c1)Cc1ncc(C(C)(C)C)o1` reads 49%; that for `Cc1cccc(CN(Cc2ccccn2)S(=O)(=O)N(C)C(C)C)c1`, -12.4%; that for `CC(C)(C)c1cnc(CNc2cccc(Cn3cnnc3)c2)o1`, -17.6%.
Turning to `Cc1cccc(NCc2ncc(C(C)(C)C)o2)c1`, the INHIBITION was 72.2%.
Consider `Cc1ccc(CN(C)Cc2ncc(C(C)(C)C)o2)o1`, for which the INHIBITION was found to be 46.4%.
To `CCN(Cc1ncc(C(C)(C)C)o1)Cc1ccccc1C` belongs 53.3%; to `Cc1cccc(CN(Cc2ccccn2)Cc2ncc(C(C)(C)C)o2)c1`, 71.5%; to `Cc1cccc(CN(Cc2ccccn2)S(=O)(=O)N(C)C)c1`, -1.38%.
Regarding `Cc1ccc(NCc2ncc(C(C)(C)C)o2)c(Cl)c1`, the INHIBITION is listed as -26.2%.
With `Nc1ncc(-c2cccc(NC(=O)[C@@H]3CCCCN3)c2)cn1`, the INHIBITION is listed as 14.5%.
In the case of `Cc1cncc(C(=O)N2C[C@H]3CCC[C@@]3(COc3ccccn3)C2)c1`, the INHIBITION was 24.5%.
Take `O=C(O)[C@]12CCCN(Cc3cccs3)C[C@H]1CN(c1ncccn1)C2`: the INHIBITION is recorded as -7.24%.
For `O=C(c1ccc[nH]1)N1CCc2cc(S(=O)(=O)N3CCOCC3)ccc2C1`, the INHIBITION came out at 42.8%.
On to `C=c1cc(C)oc1=C1NC(c2c(C)ncc3c2CCNC3)=NO1`, for which the INHIBITION came to 49%.
Consider `O=C(CN1CCOCC1)N1CCN(C2CCc3ccc(F)cc32)CC1` (centres undefined), for which the INHIBITION was 54.4%.
Regarding `CCN(C)S(=O)(=O)N1CCCC(c2cccc(C(=O)O)c2)C1` (centres undefined), the INHIBITION is -5.38%.
As to `Cc1ccc(CN2CCCn3c(nc(Cn4ccnc4)cc3=O)C2)o1`, the INHIBITION was 10%.
In the case of `Cc1nc2ccc(CN3CC4(CCOC4)CCC3=O)cc2[nH]1` (centres undefined), the INHIBITION is recorded as 67.4%.
As to `CCOC(=O)[C@]12CCCN(Cc3nccs3)C[C@H]1CN(CCN(C)C)C2`, the INHIBITION is 15.1%.
To `N#Cc1cc(C#N)c(SCC(=O)Nc2ccc(F)cc2)nc1N` belongs 35.1%.
Take `N#CCSCCCN1CCN(C(=O)C2CCCC2)CC1`: the INHIBITION is reported as 50.7%.
To `COc1ccc(C(=O)C2CCCN(c3cc(C#N)ccn3)C2)cc1F` (centres undefined) belongs 63%; to `O=C(N[C@@H]1CN(c2ncccn2)C[C@@H]2CCCO[C@@H]21)c1ccnnc1`, -3.52%; to `Cc1nc(NCCC23CCCN2CCC3)cc(C2CCCNC2)n1` (centres undefined), -59.5%.
With `CCOC(=O)[C@]12CCCN(Cc3cccs3)C[C@H]1CN(C(C)C)C2`, the INHIBITION turned out to be 64.3%.
As for `CC(=O)N1CCC(NC(=O)Cc2csc(C(C)(C)C)n2)CC1`, the INHIBITION is reported as 5.91%.
For `CCC(C)[C@H](NC(=O)c1cc(Br)ccc1-n1cnnn1)C(=O)OC` (some centres undefined), the INHIBITION was 34.7%.
With `CNC(=O)N1CCc2nc(C(=O)Nc3cccnc3)sc2CC1`, the INHIBITION was 42.6%.
Regarding `Cc1cc(C)n(-c2cncc(NCCNC(=O)c3cccnc3)n2)n1`, the INHIBITION is given as 31.9%.
With `CN1CC[C@H]2CN(C(=O)c3csc(Cc4ccccc4)n3)C[C@H]21`, the INHIBITION was 22.9%.
The result for `COC(=O)[C@@H]1Cc2[nH]cnc2CN1Cc1cc2ccccc2o1` reads 56.8%; that for `CC(NCCNS(=O)(=O)c1cccc(Cl)c1)C1CCOCC1` (centres undefined), 67.1%.
Turning to `Cc1ccc(NCCNC(=O)C2Cc3cc(C)c(C)cc3O2)nn1` (centres undefined), the INHIBITION came to 55%.
`COCCCNC(=O)Nc1c(C)cccc1C(C)C`: the INHIBITION is on record as -19.1%.
To `CSCC(=O)N1CCCC(CCC(=O)N(C)CCc2ccccn2)C1` (centres undefined) belongs 29.2%.
The result for `CCCc1nc(C)c(CN2CC3(CCOC3)CCC2=O)s1` (centres undefined) reads 33.7%; that for `COc1ccc(C(=O)C2CCCN(Cc3ccc(C)o3)C2)c(OC)c1` (centres undefined), 42.9%; that for `O=C(Nc1ccccc1)N1CCc2nc(C(=O)N3CCCC3)sc2CC1`, 89.1%.
In the case of `CCN(CC)CC1CN(Cc2cccc(C#N)c2)Cc2nccn2C1` (centres undefined), the INHIBITION worked out at -16.9%.
As for `CN(C)C1(CNC(=O)c2c(O)cc(Cl)cc2Cl)CCOCC1`, the INHIBITION amounted to 54.8%.
Take `CN(C)C(C(=O)N1CCC(c2ncc[nH]2)CC1)c1ccc2c(c1)OCO2` (centres undefined): the INHIBITION was determined as 14.3%.
To `O=C(COc1coc(CN2CCOCC2)cc1=O)Nc1ccccc1F` belongs -0.532%; to `CN(C)C1(CNC(=O)Cc2ccc(F)cc2)CCOCC1`, -21.8%.
Take `Cc1ncncc1C(=O)NCCn1nc2ccccn2c1=O`: the INHIBITION is recorded as 12.915%.
To `CCCS(=O)(=O)N1CC(=O)N(CCCc2ccccc2)CC(O)C1` (centres undefined) belongs 48.7%; to `Cc1nn(C)cc1-c1ccnc(N(C)Cc2cnn(C)c2)n1`, 74.5%.
In the case of `COc1ccc(CN(Cc2nc(C)no2)C2CCCCC2)cc1OC`, the INHIBITION is reported as 14.4%.
With `COCCc1ncc(CN2CCCC(C(=O)c3ccccc3)C2)cn1` (centres undefined), the INHIBITION is given as 36.8%.
To `CCOCCC(=O)NCC(C)c1ccsc1` (centres undefined) belongs 32%; to `Fc1ccccc1-c1noc2c1CN(CCN1CCOCC1)CC2`, 34.5%.
`Cc1nc(NCC23CCCN2CCC3)cc(C2CCCNC2)n1` (centres undefined): the INHIBITION was -71.1%.
To `CC1(C)CN(C(=O)Nc2ccc(Cn3cccn3)cc2)CCO1` belongs 49.9%; to `Cc1[nH]ncc1C(=O)N(CC(C)C)CC(O)c1ccc(F)cc1` (centres undefined), -12.1%; to `CC(=O)NCCCC(=O)NC(C)c1nnc2n1CCC2` (centres undefined), 1.75%.
As to `O=C(CSc1nnc(N2CCCC2)s1)NC(=O)Nc1ccccc1`, the INHIBITION is recorded as -22.405%.
The result for `Cc1cn2c(n1)CCC(NC(=O)c1cncnc1C)C2` (centres undefined) reads -0.219%; that for `COc1ccc(C(=O)C2CCCN(CCCn3cccn3)C2)c(OC)c1` (centres undefined), 25.4%; that for `COc1ccnc(N2CCN(C(=O)c3csc(C)n3)CC2)n1`, -12.6%.
As for `O=C(Cn1nc(-c2ccc(F)cc2)oc1=O)NCc1ccccc1F`, the INHIBITION amounted to -69.9%.
With `Cc1ccc(CN2C[C@@H]3COC[C@H](NS(C)(=O)=O)[C@@H]3C2)s1`, the INHIBITION came out at -1.36%.
The result for `CN1CCCC1c1ccnc(-c2ccccn2)n1` (centres undefined) reads -5.8%; that for `CC1(C)Cc2nc(C(C)(C)C)ncc2C(NC(=O)Cc2nnn[nH]2)C1` (centres undefined), -0.71%; that for `Cc1csc2c(C3CCCN(C(=O)CCn4cncn4)C3)nc(C)n12` (centres undefined), 5.34%.
In the case of `O=C1NCCO[C@H]2CN(C(=O)Cc3ccco3)CC[C@@H]12`, the INHIBITION is on record as -2.26%.
As to `Cc1cnc(CNC(=O)CCCn2cnc3ccccc3c2=O)cn1`, the INHIBITION is listed as 34.6%.
As for `O=C(NCCNC(=O)C1Cc2cc(F)ccc2O1)C1CCCCC1` (centres undefined), the INHIBITION is -0.529%.
As to `CC(C)CCS(=O)(=O)N1CCCC(c2nncn2C(C)C)C1` (centres undefined), the INHIBITION worked out at 44.9%.
The result for `Cc1cccc(CNC2CC(=O)N(CCc3cccc(Cl)c3)C2)n1` (centres undefined) reads -13%; that for `CN(C)C(=O)C1CCN(Cc2csc(C(C)(C)C)n2)CC1`, 56.4%; that for `N#CCSCCCN1CCC(C(=O)N2CCCCCC2)CC1`, 51.8%.
With `COc1cccc(C(O)C(=O)N(C)CCc2ccccn2)c1` (centres undefined), the INHIBITION is 47.7%.
Turning to `CC(=O)N[C@@H]1CN(C(=O)c2cccc(C)c2)C[C@H]1O`, the INHIBITION is 0.19%.
Take `CCc1noc(C)c1C(=O)N1CCC(c2[nH]ncc2S(C)(=O)=O)C1` (centres undefined): the INHIBITION is recorded as 35.2%.
Regarding `CCCN1CCCC1Cn1nc(C)cc1C` (centres undefined), the INHIBITION was 34.35%.
Consider `CNc1nc(C(=O)N2CCCN(c3ccnc(C)c3)CC2)cs1`, for which the INHIBITION is on record as -10.6%.
The result for `O=C(c1ccc(Cl)cc1)N1CCc2nc(C(=O)N3CCCC3)sc2CC1` reads -29.3%.
The result for `O=C(N1CCCO1)[C@@]12CCO[C@@H]1CCN(C1CCCCC1)C2` reads 13%.
To `COCCCNC(=O)c1ccccc1S(C)(=O)=O` belongs 18.4%.
With `O=C(NCCN1C(=O)c2ccccc2C1=O)c1scnc1Cl`, the INHIBITION turned out to be 19.4%.
As for `Cc1csc(N2CCCN(C(=O)c3csc(C)n3)CC2)n1`, the INHIBITION is 37.9%.
As for `O=C(Nc1ccc(Cn2cccn2)cc1)N1CCC(CO)CC1`, the INHIBITION came out at 57.8%.
Regarding `CCOCc1nc2c(c(NC(COC)c3ccccn3)n1)CCNCC2` (centres undefined), the INHIBITION came to 8.31%.
To `O=C1NCCO[C@H]2CN(C(=O)Cc3cccs3)CC[C@@H]12` belongs 14%; to `CC(C)(O)CCc1ccc(C(=O)N2Cc3cnn(CCO)c3C2)cc1`, 73%; to `CN(Cc1coc(-c2ccccc2)n1)C1CCCN(c2cccnn2)C1` (centres undefined), 24%.
Regarding `Cc1nc(C(=O)N2CCN(c3ccc(Cl)c(Cl)c3)CC2)cs1`, the INHIBITION is 90.3%.
For the molecule `CC(=O)NCC1CN(c2ccc3c(Cl)ccnc3c2F)CCO1` (centres undefined), the INHIBITION is reported as 23.8%.
For the molecule `CC[C@H](C)[C@H](NC(=O)c1ccccc1-n1cnnn1)C(=O)OC`, the INHIBITION amounted to -14.2%.
To `CC(C)n1ccc2ccc(C(=O)NC3CN4CCC3CC4)cc21` (centres undefined) belongs 58.2%; to `CCN(CC)Cc1nc(Cc2cccc(C(F)(F)F)c2)no1`, 26.7%.
In the case of `CC(=O)N1CCCC(c2nc(-c3ccccc3)c[nH]2)C1` (centres undefined), the INHIBITION is 16.6%.
As to `COC(=O)c1sccc1S(=O)(=O)N1CCC(Oc2cccc(C)n2)CC1`, the INHIBITION is reported as 21.8%.

The record behind these values is ChEMBL document CHEMBL4513216, “Probing the Open Global Health Chemical Diversity Library for Multistage-Active Starting Points for Next-Generation Antimalarials” (ACS Infect Dis, 2020).
